Yeast superoxide – lowers age-related superoxide in aged yeast cells | S. cerevisiae aged cells, superoxide DHE fluorescence; active compounds read low | superoxide response (% of plate mean), % at 10 µM | hit rate 0.18% among 330,000;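 active = superoxide response under a set limit, about three screen SD below normal, cut at about 65% in these data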;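 also: yeast aged for seven days with compound at 30 °C before DHE staining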
tim23-1 inh – inhibits growth of tim23-1 mutant yeast. S. cerevisiae tim23-1 growth, BacTiter-Glo luminescence, 24 h. inhibition, % at 20 µM. hit rate 1.3% among 330,000. AID 463212;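 active = growth inhibition of the mutant yeast at or above 50%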;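 also: temperature-sensitive mutant grown at 25 °C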
NALP3 yeast inh – blocks the NALP3 inflammasome reconstituted in yeast. Yeast reconstituted NLRP3/ASC/caspase-1, beta-gal luminescence, 24 h. inhibition, % at 10 µM. hit rate 0.39% among 330,000. AID 2825;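 active = inhibition of 50% or more; inactive = inhibition below 50%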
tim10-1 inh – tim10-1 yeast growth inhibition; S. cerevisiae tim10-1 ts strain growth, BacTiter-Glo, 24 h; inhibition, % at 20 µM; hit rate 2.2% among 330,000; AID 463190;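 active = inhibition of at least 40%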;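 also: mutant grown at 25 °C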
TIM10 inh – inhibits growth of TIM10 yeast strain; S. cerevisiae TIM10 strain growth, BacTiter-Glo luminescence, 24 h; inhibition, % at 10 µM; hit rate 1.4% among 330,000;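 active = inhibition of 40% or more at the single tested concentration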;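 also: wild-type TIM10 isogenic control strain grown at permissive 25 °C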
CR mimetic CP – yeast aging superoxide inhibition, cherry pick confirmation; superoxide response (% of plate), % at 10 µM; S. cerevisiae aging, superoxide DHE fluorescence; active compounds read low; hit rate 1% among 850; AID 434994; shares compounds with Yeast superoxide;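 active = superoxide signal below 65% of the plate average of sample wells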;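 also: cells aged with compound for 7 days at 30 degrees C before staining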
DHE counter – DHE fluorescence interference, counter-screen artifact | shares compounds with Yeast superoxide | S. cerevisiae BY4741, flow cytometry; active compounds read low | fluorescence response, % at 10 µM | 850 tested, under 10 active;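 active = fluorescence response below 15%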;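 also: lower means stronger quenching of DHE signal or ROS scavenging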
Large screens that a line does not name were inactive (follow-up assays come after a bar, where shown). Most compounds without a hit are left out; they make up all but 3.8% or so of the library.

C=C(C)CNC(=S)NNC(=O)CCn1c2cc(Cl)ccc2c2ccc(Cl)cc21	none | CR mimetic CP inactive | DHE counter inactive
CCOC(=O)C1CCN(C(=O)COc2ccc(C(=O)c3ccccc3)cc2)CC1	Yeast superoxide 64 | CR mimetic CP inactive | DHE counter inactive
CCN(CC)Cc1cc(NC2=NS(=O)(=O)c3ccccc32)ccc1OC(=O)c1ccccc1	Yeast superoxide 63 | CR mimetic CP inactive | DHE counter inactive
O=S(=O)(c1ccc(Cl)s1)N1CCC(Cc2ccccc2)CC1	Yeast superoxide 62 | CR mimetic CP inactive | DHE counter inactive
C=C(C)CNC(=S)NNC(=O)CCn1c2ccccc2c2ccccc21	none | CR mimetic CP inactive | DHE counter inactive
CCOC(=O)CSc1nnc(-c2cc(OC)c(OC)c(OC)c2)o1	none | CR mimetic CP inactive | DHE counter inactive
COc1ccc(S(=O)(=O)N2CCCC2)cc1C(=O)O	none | CR mimetic CP inactive | DHE counter inactive
Cc1ccc(NC(=O)CSc2ccc(-c3ccccn3)nn2)cc1F	none | CR mimetic CP inactive | DHE counter inactive
O=C1c2ccccc2NC(c2ccc(-c3cccs3)o2)N1O (stereo unspecified)	none
CCC(=O)c1ccc(N2CCN(C(=O)c3ccccc3)CC2)c(F)c1	none | CR mimetic CP inactive | DHE counter inactive
COc1ccc(CNC(=O)C2CCN(C(=O)Cc3ccccc3)CC2)cc1	none
O=C(COc1ccccc1F)Nc1nnc(-c2ccncc2)s1	Yeast superoxide 55 | CR mimetic CP inactive | DHE counter inactive
O=[N+]([O-])c1cccc(-c2nnc(-c3ccccc3)o2)c1	none
CN(C)S(=O)(=O)N1CCN(c2cccc(Cl)c2)CC1	Yeast superoxide 64 | CR mimetic CP inactive | DHE counter inactive
COc1ccccc1NC(=O)c1csc2c1CCCC2	none
CC1(C)CC(N2CN(C3CCCCC3)CC2=O)CC(C)(C)N1	Yeast superoxide 61 | CR mimetic CP inactive | DHE counter inactive
CC(=O)c1cccc(NC(=O)CN(C)S(=O)(=O)c2cccc3nsnc23)c1	none
Cc1cc(NC(=O)Cn2nc([N+](=O)[O-])c(Br)c2C)no1	none
Cc1ccc(S(=O)(=O)N2CCCC2)cc1C(=O)O	none | CR mimetic CP inactive | DHE counter inactive
Cc1nnsc1C(=O)NNS(=O)(=O)c1cc(C(F)(F)F)cc(C(F)(F)F)c1	Yeast superoxide 59 | CR mimetic CP inactive | DHE counter inactive
C=C(C)CNC(=S)NNC(=O)CCn1c2ccc(Cl)cc2c2cc(Cl)ccc21	none | CR mimetic CP inactive | DHE counter inactive
CCNS(=O)(=O)c1ccc(CCC(=O)NCc2ccc3c(c2)OCO3)cc1	none
O=C1CCC/C(=N\NC(=O)c2ccc(CSc3cccc4cccnc34)cc2)C1	none
O=C(NCCNC(=O)c1ccccc1F)c1ccco1	none
O=C(CC1CCCCC1)NCCS(=O)(=O)N1CCN(c2ccccc2)CC1	Yeast superoxide 64 | CR mimetic CP inactive | DHE counter inactive
COc1cc(NC(=O)CSc2ccc(-c3ccccn3)nn2)cc(OC)c1	none | CR mimetic CP inactive | DHE counter inactive
CC1(C)CC(=O)C=C(Nc2ccc(F)c(Cl)c2)C1	Yeast superoxide 62 | CR mimetic CP inactive | DHE counter inactive
Cc1ccc(/C(C#N)=C\c2ccc(N3CCOCC3)o2)cc1	none
O=S(=O)(c1ccc(F)cc1F)N1CCCN(c2ccc(C(F)(F)F)cn2)CC1	none
COc1ccccc1OCCNC(=O)c1ccc(Br)cc1	Yeast superoxide 58 | CR mimetic CP inactive | DHE counter inactive
COc1c(Cl)cc(Cl)cc1C(=O)Nc1ccc(NC(C)=O)cc1	none
O=C(c1cccs1)N1CCCC(c2nc3c(nnn3Cc3c(Cl)cccc3Cl)c(=O)[nH]2)C1 (stereo unspecified)	none
COc1ccc(NC(=O)NC2(C(=O)N3CCOCC3)CCCCC2)cc1	none
COc1cccc(NC(=O)CCS(=O)(=O)c2ccc(Br)cc2)c1	Yeast superoxide 50 | CR mimetic CP inactive | DHE counter inactive
O=C(O)C1CCCN1S(=O)(=O)c1ccc(F)cc1 (stereo unspecified)	none | CR mimetic CP inactive | DHE counter inactive
O=C(NCCN1CCN(c2ccccc2)CC1)C1CCN(S(=O)(=O)c2cccc3nsnc23)CC1	none
CCc1ccc(NC(=O)CSc2ccc(-c3ccccn3)nn2)cc1	Yeast superoxide 59 | CR mimetic CP inactive | DHE counter inactive
CC(=O)c1c(C)[nH]c(C(=O)Nc2nccs2)c1C	none
COc1ccc(C)cc1NC(=O)CSc1ccc(-c2ccccn2)nn1	none | CR mimetic CP inactive | DHE counter inactive
Nn1c(SCC(=O)Nc2ccc3c(c2)OCCO3)nnc1-c1ccccn1	Yeast superoxide 54 | CR mimetic CP inactive | DHE counter inactive
Cc1nc2cc(-c3ccccc3)[nH]n2c(=O)c1C	none | CR mimetic CP inactive | DHE counter inactive
CC(C(=O)Nc1ccccc1)N1CCN(c2ccccn2)CC1 (stereo unspecified)	none | CR mimetic CP inactive | DHE counter inactive
CCCNC(=O)c1oc2ccc3c(c2c1C)C(O)CC(C)(C)O3 (stereo unspecified)	none
COc1ccc(S(=O)(=O)N2CCCC2)cc1C(C)C	none | CR mimetic CP inactive | DHE counter inactive
O=c1cc(-c2ccccc2)nc2cc(-c3ccc(F)cc3)[nH]n12	none | CR mimetic CP inactive | DHE counter inactive
Cc1ccc(S(=O)(=O)/N=C2\C=C(Nc3cccc(C(=O)O)c3)C(=O)c3ccccc32)cc1	none
Cc1ccc(C(=O)N(C)CC(=O)Nc2cccc(C)c2C)o1	none
O=C(Cn1cnc2ccccc21)N/N=C/c1ccccn1	Yeast superoxide 21 | CR mimetic CP inactive | DHE counter inactive
Cc1cc(C)cc(NC(=O)N2CCNC(=O)C2CC(=O)Nc2cc(Cl)ccc2Cl)c1 (stereo unspecified)	Yeast superoxide 64 | CR mimetic CP inactive | DHE counter inactive
CC(C)CN(C(=O)COC(=O)C(C)N1C(=O)c2ccccc2C1=O)c1c(N)n(Cc2ccccc2)c(=O)[nH]c1=O (stereo unspecified)	none
Cc1ccc(S(C)(=O)=O)cc1C(=O)N1CC(C(N)=O)Oc2ccccc21 (stereo unspecified)	none
Cc1ccccc1C(=O)NC(=S)N(CCO)Cc1ccccc1	none
O=C(CN1CCN(c2ccccc2F)CC1)c1ccc2cc[nH]c2c1	Yeast superoxide 63 | CR mimetic CP inactive | DHE counter inactive
CCN1C(=O)C2(C(C(=O)c3cc4ccccc4o3)=C(O)C(=O)N2CCCN(C)C)c2ccccc21 (stereo unspecified)	none
CC1CCCN(C(=O)Nc2cccc(NC(=O)N3CCCC(C)C3C)c2)C1C (stereo unspecified)	none
CN(C(=O)c1nn(C)c2c1CSc1ccccc1-2)c1ccc(F)cc1	none
CCOc1ccc(NC(=O)CCn2nc(C)c(S(=O)(=O)N3CCCCC3)c2C)cc1	Yeast superoxide 58 | CR mimetic CP inactive | DHE counter inactive
CC(=O)Nc1cc2c(cc1NC(=O)Cn1nc(-c3ccccc3F)ccc1=O)OCCO2	Yeast superoxide 62 | CR mimetic CP inactive | DHE counter inactive
COc1ccc(S(=O)(=O)N2CCCCCC2)cc1C(=O)N(C)Cc1ccc(C(C)(C)C)cc1	none
Cc1cccc(-c2n[nH]c(=S)n2C)c1	none
O=C(O)c1cc(=O)[nH]c2ccc(S(=O)(=O)Nc3ccc(F)cc3)cc12	Yeast superoxide 57 | CR mimetic CP inactive | DHE counter inactive
CC1Oc2ccccc2N(Cc2ccc(F)cc2)C1=O (stereo unspecified)	none

Screening results: PubChem, several laboratories
